This is part of a sample that, as a whole, favours compounds with a hit. Of some 83,000 tested, about 20% had one in any assay.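 Step 1: grow cells in 96-well plates. Step 2: add test compound at a single concentration. Step 3: incubate 48 h. Step 4: record percent growth.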 Calls of active or inactive are those of the source. Rule for the calls: active = growth percent below 10; inactive = the rest.
Experiments:
Assay in all cases: NCI-60 one-dose screen, 48 h (100 = growth as untreated, 0 = no growth, -100 = all killed)
Conditions in all cases: 10 µM unless noted
HT29 colon = test system: HT29 colon
SNB-75 CNS = test system: SNB-75 CNS
SNB-19 CNS = test system: SNB-19 CNS
U251 CNS = test system: U251 CNS
PC-3 prostate = test system: PC-3 prostate
SK-MEL-5 melanoma = test system: SK-MEL-5 melanoma
UACC-62 melanoma = test system: UACC-62 melanoma
LOX IMVI melanoma = test system: LOX IMVI melanoma
SK-MEL-28 melanoma = test system: SK-MEL-28 melanoma
SK-MEL-2 melanoma = test system: SK-MEL-2 melanoma

Measured: growth

CC(C)(C)Nc1nc2c(OCCc3ccccc3)cccn2c1-c1cccc(F)c1
active: HT29 colon -14.2% | U251 CNS -43.8% | PC-3 prostate -4.7% | SK-MEL-5 melanoma -82.4% | UACC-62 melanoma -7.68% | LOX IMVI melanoma -83.1%
inactive: SNB-75 CNS 33.2% | SNB-19 CNS 20.4% | SK-MEL-28 melanoma 15%

CN(C)c1ccc(/C=c2\sc3nc4ccccc4n3c2=O)cc1
inactive: HT29 colon 107% | SNB-75 CNS 105% | SNB-19 CNS 99.3% | U251 CNS 102% | PC-3 prostate 106% | SK-MEL-5 melanoma 101% | UACC-62 melanoma 96.5% | LOX IMVI melanoma 118% | SK-MEL-28 melanoma 103%

Cc1nc(-c2cc3ccccc3oc2=O)ccc1C(=O)/C=C/c1ccc(N2CCOCC2)cc1
inactive: HT29 colon 80.4% | SNB-75 CNS 58.9% | SNB-19 CNS 79.9% | U251 CNS 89.8% | PC-3 prostate 86.6% | SK-MEL-5 melanoma 71.5% | UACC-62 melanoma 52.1% | LOX IMVI melanoma 31.3% | SK-MEL-28 melanoma 72.8%

CCOC(=O)c1c(Nc2ccccc2)nn2c(N)c(C#N)c(-c3ccc(Cl)cc3)nc12
inactive: HT29 colon 73.1% | SNB-19 CNS 89.8% | U251 CNS 44.6% | PC-3 prostate 40.9% | SK-MEL-5 melanoma 94.8% | UACC-62 melanoma 70% | LOX IMVI melanoma 49.3% | SK-MEL-28 melanoma 78.5%
active: SNB-75 CNS -11.2%

O=C1c2c(c3c4cc(Br)ccc4[nH]c3c3ccc4ccccc4c23)C(=O)N1CCO
inactive: HT29 colon 89.9% | SNB-75 CNS 128% | SNB-19 CNS 85.6% | U251 CNS 74.3% | PC-3 prostate 83.3% | SK-MEL-5 melanoma 100% | UACC-62 melanoma 72.6% | LOX IMVI melanoma 66.4% | SK-MEL-28 melanoma 99.8%

Nc1cc(-c2c[nH]c3ccc(Cl)cc23)nc2cc(-c3c[nH]c4ccc(Cl)cc34)nn12
active: HT29 colon 0.992% | U251 CNS 9.85% | LOX IMVI melanoma -5.92%
inactive: SNB-75 CNS 71.9% | SNB-19 CNS 70.5% | PC-3 prostate 36.4% | SK-MEL-5 melanoma 70.9% | UACC-62 melanoma 70.4% | SK-MEL-28 melanoma 80.8% | SK-MEL-2 melanoma 71.6%

Cc1ccccc1NC(=O)/C=C/c1ccc(OCCOc2ccc3c(C)cc(=O)oc3c2)cc1
inactive: HT29 colon 96.7% | SNB-75 CNS 84.1% | SNB-19 CNS 86.4% | U251 CNS 85.8% | PC-3 prostate 95.8% | SK-MEL-5 melanoma 92.6% | UACC-62 melanoma 91.6% | LOX IMVI melanoma 88.5% | SK-MEL-28 melanoma 90.9% | SK-MEL-2 melanoma 103%

Nc1ncc(-c2ccc3ncnc(N4CCc5cc(F)c(Cl)cc54)c3c2)cc1CO
inactive: HT29 colon 12.7% | SNB-19 CNS 19.1% | U251 CNS 18.8%
active: SNB-75 CNS -28.6% | PC-3 prostate 8.02% | SK-MEL-5 melanoma -72.4% | UACC-62 melanoma -60.5% | LOX IMVI melanoma 7.2% | SK-MEL-28 melanoma -4.29% | SK-MEL-2 melanoma -63.4%

CN(C)CCCOc1c2ccccc2nc2c1oc1ccc(Cl)cc12
active: HT29 colon -43.4% | SNB-75 CNS 5.58% | PC-3 prostate 5.23% | SK-MEL-5 melanoma -16% | UACC-62 melanoma -49.7% | LOX IMVI melanoma -85.1% | SK-MEL-28 melanoma 9.1%
inactive: SNB-19 CNS 16.1% | U251 CNS 16.7%

Clc1ccc2oc3c(OCCCn4ccnc4)c4ccccc4nc3c2c1
inactive: HT29 colon 36.7% | SNB-75 CNS 68.5% | SNB-19 CNS 73.5% | U251 CNS 61.6% | PC-3 prostate 68.9% | SK-MEL-5 melanoma 92.8% | UACC-62 melanoma 83.1% | LOX IMVI melanoma 42.8% | SK-MEL-28 melanoma 89.8%

CC(=O)Oc1ccccc1C(=O)Nc1ccc(C(=O)/C=C/c2cccs2)cc1
inactive: HT29 colon 110% | SNB-75 CNS 113% | SNB-19 CNS 101% | U251 CNS 99.4% | PC-3 prostate 103% | SK-MEL-5 melanoma 101% | UACC-62 melanoma 98.3% | LOX IMVI melanoma 100% | SK-MEL-28 melanoma 106%

Clc1ccc2c(OCCCN3CCOCC3)c3oc4ccccc4c3nc2c1
inactive: HT29 colon 25.2% | SNB-75 CNS 43.5% | SNB-19 CNS 41.9% | U251 CNS 36.2% | PC-3 prostate 50.7% | SK-MEL-5 melanoma 42.7% | UACC-62 melanoma 33.6% | LOX IMVI melanoma 12.9% | SK-MEL-28 melanoma 42.1%

CN(C)CCCOc1c2ccc(Cl)cc2nc2c1oc1ccc(Cl)cc12
active: HT29 colon -77.6% | U251 CNS -66% | SK-MEL-5 melanoma -19.3% | UACC-62 melanoma -68.1% | LOX IMVI melanoma -77.2% | SK-MEL-28 melanoma 4.58%
inactive: SNB-75 CNS 18.3% | SNB-19 CNS 24.5% | PC-3 prostate 23.2%
